Unmarked numbers belong to inactive results. Results filed as inconclusive are left out. Where a call stands in place of a potency, no number is given. Active and inactive are the calls of the source. Unless noted, calls follow the shape of the dose curve; as a rule, active = well fitted curve in the direction sought with a large enough effect in the repeat runs; inconclusive = weak or mixed curves; inactive = no such curve, though single readings can be large; an effect the other way counts as inactive or inconclusive.
Tests used:
[1] = qHTS assay for small molecule agonists of the p53 signaling pathway (AID 651631; calls by dose curve; also: nearly all actives have a fitted effect of over 15% in size; also: potency is read from the fitted curve at half-maximal effect)
Outline: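 HCT-116 cells carrying a stable p53 response element–beta-lactamase reporter were plated, rested 5 h at 37 °C, then exposed to compound in DMSO for 16 h at 37 °C; reporter activity was read as FRET substrate fluorescence after 2 h at room temperature.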

[2] = qHTS assay for small molecules that induce genotoxicity in human embryonic kidney cells expressing luciferase-tagged ATAD5 (AID 651632); also: nearly all actives have a fitted effect of over 15% in size
Outline: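 DMSO vehicle served as the control. HEK293T reporter cells, 16 hr at 37C, then 30 min Amplite at room temperature; ATAD5 induction is measured as luciferase activity.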

[3] = qHTS assay for small molecule agonists of the p53 signaling pathway - cell viability (AID 651633; calls by dose curve; also: nearly all actives have a fitted effect of over 30% in size; also: potency is read from the fitted curve at half-maximal effect)
Outline: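 Viability counter-read: CellTiter-Glo luminescence (30 min, room temperature) in the same p53RE-bla plates. These plates had been exposed to compounds for 16 h at 37 C.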

[4] = qHTS assay for small molecules that induce genotoxicity in human embryonic kidney cells expressing luciferase-tagged ATAD5 - cell viability (AID 651634; calls by dose curve; also: nearly all actives have a fitted effect of over 25% in size)
Outline: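 Here HEK293T cells with the ATAD5 luciferase reporter are incubated with test compounds for 15.5 hr, and cytotoxicity is then gauged by measuring protease activity in live cells using fluorescence.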

[5] = qHTS assay for small molecule disruptors of the mitochondrial membrane potential - cell viability (AID 720634; calls by dose curve;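 also: human HepG2 liver cancer cells; series mostly up to about 83 µM; nearly all actives have a fitted effect of over 20% in size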)
Outline: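 Viability of HepG2 cells is scored from ATP content by luminescence; cells are exposed to compound for 1 hr at 37 C and 5% CO2, then dosed with m-MPI dye before the CellTiter-Glo reagent.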

[6] = qHTS assay to test for compound auto fluorescence at 590 nm (red) in HepG2 cells (AID 720674)
Outline: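 We screened compounds on adherent HepG2 cells, incubating them for an hour at 37 C in 5% CO2 before reading emission at 590 nm under 540 nm excitation; values reflect equivalence to Rose Bengal sodium fluorescence.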

[7] = qHTS assay to test for compound auto fluorescence at 535 nm (green) in HepG2 cells (AID 720675)
[8] = qHTS assay to test for compound auto fluorescence at 460 nm (blue) in HEK293 cells (AID 720678)
Outline: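 After cell attachment (4-5 hr, 37C), compounds were pinned onto HEK293 monolayers in 10% dialyzed FBS medium. The blue channel (405/460 nm) was read following overnight culture. Equivalency was calculated against triamterene.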

[9] = qHTS assay to test for compound auto fluorescence at 535 nm (green) in HEK293 cells (AID 720680)
[10] = qHTS assay to test for compound auto fluorescence at 460 nm (blue) in HEK293 cell free culture (AID 720681)
Outline: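 Blue fluorescence (Ex 405/Em 460 nm, triamterene-equivalent) was read immediately after pin transfer of compound or DMSO into medium (DMEM, 10% FBS) without cells.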

[11] = qHTS assay to test for compound auto fluorescence at 535 nm (green) in HEK293 cell free culture (AID 720682)
Outline: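 Read-out: 485/535 nm fluorescence intensity, calibrated against fluorescein. Medium only (DMEM + 10% FBS, no cells); test compound or DMSO vehicle added by pintool before plate reading.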

[12] = qHTS assay to test for compound auto fluorescence at 590 nm (red) in HEK293 cell free culture (AID 720683)
Outline: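 Red-channel autofluorescence of compounds in culture medium (DMEM, 10% FBS), no cells, measured at 540/590 nm. Rose Bengal sodium is the reference fluorophore for equivalence.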

[13] = qHTS assay to test for compound auto fluorescence at 460 nm (blue) in HepG2 cell free culture (AID 720685)
Outline: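 Cell-free plates of MEM plus 10% FBS received 23 nL compound or DMSO vehicle; blue-channel (405/460 nm) intensity scored against triamterene as reference fluorophore.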

[14] = qHTS assay to test for compound auto fluorescence at 535 nm (green) in HepG2 cell free culture (AID 720686)
[15] = qHTS assay to test for compound auto fluorescence at 460 nm (blue) in HepG2 cells (AID 720687)
Outline: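 Blue-channel autofluorescence (Ex/Em 405/460 nm, triamterene-equivalent) was measured after 1 hr compound exposure at 37 C, 5% CO2. Cells were HepG2, plated overnight at 37 C in MEM plus 10% FBS.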

[16] = target: Glucocorticoid receptor (Homo sapiens) (UniProt P04150); assay: qHTS assay to identify small molecule agonists of the glucocorticoid receptor (GR) signaling pathway (AID 720691; active = well fitted activation curve with a large enough effect in the signal ratio in the repeat runs, not every such curve was filed as active; the % refers to the signal ratio)
Chain of Glucocorticoid receptor (Homo sapiens) (P04150 whole entry, looked up): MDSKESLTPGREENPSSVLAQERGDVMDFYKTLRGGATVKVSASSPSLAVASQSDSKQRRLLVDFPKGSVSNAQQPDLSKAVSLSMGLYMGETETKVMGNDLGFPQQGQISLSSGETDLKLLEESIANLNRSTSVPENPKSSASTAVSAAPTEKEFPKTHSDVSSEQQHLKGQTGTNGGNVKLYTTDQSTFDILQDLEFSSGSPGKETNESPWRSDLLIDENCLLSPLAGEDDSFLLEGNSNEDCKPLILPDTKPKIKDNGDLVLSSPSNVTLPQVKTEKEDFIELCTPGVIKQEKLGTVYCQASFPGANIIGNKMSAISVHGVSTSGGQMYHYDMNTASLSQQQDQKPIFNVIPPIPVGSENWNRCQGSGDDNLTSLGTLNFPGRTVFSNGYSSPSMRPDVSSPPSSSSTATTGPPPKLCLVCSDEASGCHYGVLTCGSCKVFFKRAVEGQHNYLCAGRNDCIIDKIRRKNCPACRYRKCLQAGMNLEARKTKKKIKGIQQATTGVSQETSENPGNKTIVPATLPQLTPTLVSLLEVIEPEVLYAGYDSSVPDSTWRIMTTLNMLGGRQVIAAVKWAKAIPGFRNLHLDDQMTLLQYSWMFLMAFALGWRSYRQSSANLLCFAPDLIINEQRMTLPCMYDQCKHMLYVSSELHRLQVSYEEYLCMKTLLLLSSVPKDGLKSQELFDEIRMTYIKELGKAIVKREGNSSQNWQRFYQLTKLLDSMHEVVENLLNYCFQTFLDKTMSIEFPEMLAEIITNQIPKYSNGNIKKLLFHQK
Outline: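 Compounds in DMSO, alongside positive controls, were added to GR-bla HeLa reporter cells and incubated 18 h at 37 C; GRE-driven beta-lactamase was detected by fluorescence after 2 h with FRET substrate at room temperature.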

[17] = target: Glucocorticoid receptor (Homo sapiens) (UniProt P04150); assay: qHTS assay to identify small molecule antagonists of the glucocorticoid receptor (GR) signaling pathway (AID 720692; active = well fitted inhibition curve with a large enough effect in the signal ratio in the repeat runs, not every such curve was filed as active; the % refers to the signal ratio; also: potency is read from the fitted curve at half-maximal effect)
Outline: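 In a 1536-well cell format, compounds were added 4 h after seeding GR-bla HeLa cells, together with dexamethasone at 5 nM final; reporter activity was measured by FRET-substrate fluorescence following 18 h at 37 C.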

[18] = qHTS assay to test for compound auto fluorescence at 590 nm (red) in HepG2 cell free culture (AID 720684)
Outline: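 No cells present: MEM + 10% FBS only. Compound pinned in, red label read (540/590 nm). Activity = fluorescence equivalent to Rose Bengal sodium.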

[19] = qHTS assay for small molecule disruptors of the mitochondrial membrane potential (AID 720635); also: potency is read from the fitted curve at half-maximal effect
Outline: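 Mitochondrial membrane potential tracked with Mito-MPS dye, red aggregates (ex 540/em 590 nm) against green monomers (ex 490/em 535 nm). Compound treatment 1 hr at 37C, dye 30 min in HepG2.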

[20] = qHTS assay to test for compound auto fluorescence at 590 nm (red) in HEK293 cells (AID 720679)
Outline: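 Plates of HEK293 cells (10% dialyzed FBS) are treated with 23 nL compound or DMSO vehicle after a 4-5 hr attachment period, incubated overnight at 37C, and read for red fluorescence at 540/590nm.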

Compound | Potency [1] | Potency [2] | Potency [3] | Potency [4] | Potency [5] | outcome [6] | outcome [7] | outcome [8] | outcome [9] | outcome [10] | outcome [11] | outcome [12] | outcome [13] | outcome [14] | outcome [15] | outcome [16] | Potency [17] | outcome [18] | Potency [19] | outcome [20]
BrCCCCBr | inactive | inactive | inactive | inactive | inactive | inactive | inactive | inactive | inactive | inactive | inactive | inactive | inactive | inactive | inactive | inactive | inactive | – | – | –
CCCCOC(=O)c1ccccc1C(=O)OCc1ccccc1 | inactive | inactive | inactive | inactive | inactive | inactive | inactive | inactive | inactive | inactive | inactive | inactive | inactive | inactive | inactive | – | inactive | inactive | – | –
CCC(C)(NC(=O)c1cc(Cl)c(C)c(Cl)c1)C(=O)CCl (stereo not given) | 27.5 µM (active) | inactive | 61.5 µM (active) | – | – | inactive | – | inactive | inactive | inactive | inactive | inactive | inactive | inactive | inactive | – | – | inactive | 17.3 µM (active) | –
Cn1cc[n+](C)c1 (tested in a mixture with another compound) | inactive | inactive | – | inactive | inactive | inactive | inactive | inactive | inactive | inactive | inactive | inactive | inactive | – | inactive | – | – | inactive | inactive | –
O=[N+]([O-])c1ccccc1CCl | inactive | inactive | – | inactive | inactive | – | inactive | inactive | inactive | inactive | inactive | inactive | inactive | inactive | inactive | inactive | inactive | inactive | inactive | inactive
Cc1ccccc1C(=O)Nc1cccc(OC(C)C)c1 | inactive | inactive | inactive | inactive | – | inactive | inactive | inactive | inactive | inactive | inactive | inactive | inactive | inactive | inactive | inactive | inactive | – | 30.6 µM (active) | inactive
COc1ccc(-c2ccccc2)cc1NNC(=O)OC(C)C | inactive | inactive | inactive | – | inactive | – | inactive | inactive | inactive | inactive | inactive | inactive | inactive | – | inactive | inactive | – | inactive | 56.8 µM (active) | –
CO/C=C(/C(=O)OC)c1ccccc1COc1cccc(C(F)(F)F)n1 | 8.63 µM (active) | inactive | inactive | inactive | – | inactive | inactive | inactive | inactive | inactive | inactive | inactive | inactive | – | inactive | – | – | – | 6.85 µM (active) | inactive
CCOC(=O)CBr | inactive | inactive | – | inactive | inactive | inactive | inactive | inactive | inactive | inactive | inactive | inactive | inactive | inactive | inactive | inactive | – | inactive | – | –
CCCCN=C=O | inactive | inactive | inactive | inactive | inactive | inactive | – | inactive | inactive | inactive | inactive | inactive | inactive | inactive | inactive | – | – | inactive | – | inactive
CN(C)c1ccc(N(C)C)cc1 | inactive | inactive | inactive | inactive | – | – | – | inactive | inactive | inactive | inactive | inactive | inactive | – | inactive | – | – | inactive | inactive | inactive
O=C(CBr)OCc1ccccc1 | inactive | inactive | – | inactive | inactive | – | inactive | inactive | inactive | inactive | inactive | inactive | inactive | inactive | inactive | – | inactive | inactive | – | –
COc1c(C(C)(C)C)cc([N+](=O)[O-])c(C)c1[N+](=O)[O-] | inactive | inactive | – | inactive | inactive | inactive | inactive | inactive | inactive | inactive | inactive | inactive | inactive | inactive | inactive | inactive | inactive | inactive | – | inactive
NNC(=O)c1cccnc1 | inactive | inactive | inactive | inactive | inactive | inactive | inactive | inactive | inactive | inactive | inactive | inactive | inactive | inactive | inactive | inactive | – | – | – | inactive
N#Cc1ccc(Cl)cc1 | inactive | inactive | – | inactive | inactive | inactive | – | inactive | inactive | inactive | inactive | inactive | inactive | inactive | inactive | inactive | inactive | inactive | – | inactive
CCOC(=O)C(Cl)C(C)=O (stereo not given) | inactive | inactive | inactive | inactive | inactive | – | inactive | inactive | inactive | inactive | inactive | inactive | inactive | inactive | inactive | – | – | inactive | – | inactive
CCOP(=O)(OCC)O/C(=C/Cl)c1ccc(Cl)cc1Cl | inactive | inactive | inactive | inactive | inactive | inactive | inactive | inactive | inactive | inactive | inactive | inactive | inactive | inactive | inactive | inactive | 49 µM (active) | – | – | –

Reference: PubChem BioAssay (Tox21)
